Among all 69,000 compounds or so, about 8,600 (12%) showed an effect of 50% or more. Shown is part of a subset that was picked to be rich in strong results.
These molecules were tested on Plasmodium berghei (assay: Screen against P. berghei liver stage (PbLuc), transformed with Luciferase, at 10uM). Conditions: tested at 10 uM.
Format: functional, HepG2
In the case of `CN(C1CCCN(c2ccccn2)C1)S(=O)(=O)N1CCOCC1` (stereo not given), the INHIBITION is reported as 17.85%.
Molecule `CCOc1cc(C)nc(N2CCN(C(=O)c3csnn3)CC2)n1` has an INHIBITION of 33.8%.
Molecule `Cc1cc(C)n(-c2cncc(NCCNC(=O)C(C)C)n2)n1` has an INHIBITION of -23.5%.
In the case of `O=C(C1CCOC1)N1CCN(Cc2ccc3c(c2)CCO3)CC1` (stereo not given), the INHIBITION is reported as 41.5%.
With `CSCc1cccc(S(=O)(=O)NCCO)c1` the INHIBITION was 0.266%.
`Cc1ccn(-c2ccccc2NCc2ccccn2)n1` showed an INHIBITION of 2.37%.
For `CC(C)Cc1nc(OCC#N)c(C#N)c2c1CCC2`, the INHIBITION was 44.9%.
`Cc1noc(C)c1S(=O)(=O)N1CCC(Oc2ccccn2)CC1` gave an INHIBITION of 45.7%.
In the case of `Cc1nn(C)c(C)c1C1COCCN1c1ncnc2c(C)cccc12` (stereo not given), the INHIBITION is reported as 28.6%.
`COc1ccc2c(c1)C(=O)NC1(CC2)CCN(Cc2ccccn2)C1` (stereo not given) gave an INHIBITION of 17.9%.
For `OC1COCCN(Cc2cccc(N3CCOCC3)c2)C1` (stereo not given), the INHIBITION was 15.9%.
In the case of `Cc1nc2c(c(=O)[nH]1)CN(C(=O)CC[C@@H]1CCCN3CCCC[C@H]13)C2`, the INHIBITION is reported as -1.85%.
With `CN(C)C[C@H]1C[C@@H]2CN(C(=O)c3ccno3)C[C@@H]2O1` the INHIBITION was 34.9%.
Molecule `Cc1ccsc1C(=O)NC1CCN(c2cnn(C)c2)C1=O` (stereo not given) has an INHIBITION of 65.5%.
For `CC(=O)OC1CN(c2nc3c(C)cccc3s2)C1`, the INHIBITION was -45.6%.
For `CCS(=O)(=O)NCC(=O)N(C1CC1)C1Cc2ccccc2C1`, the INHIBITION was 7.39%.
`CCOC(=O)CCCc1ccc2c(c1)CC(=O)N2` gave an INHIBITION of 3.4%.
`O=C(c1ccsc1)N1C[C@@H]2CCN(C(=O)c3cscn3)[C@@H]2C1` was tested, and the INHIBITION was 27.5%.
For `CC(C)(C)c1nccc(N2CCCCC2CNS(C)(=O)=O)n1` (stereo not given), the INHIBITION was 16.6%.
`COc1ncccc1C(=O)N1C[C@@H]2COC[C@]2(CN(C)C)C1` showed an INHIBITION of -35.2%.
Work on `O=C([C@@H]1CCO[C@@H]2CCN(CC3CCOCC3)C[C@H]21)N1CCCO1` yielded an INHIBITION of 34.4%.
With `COCCN1C(=O)CO[C@H]2CN(Cc3cccc(OC)c3F)C[C@@H]21` the INHIBITION was 27.8%.
With `COc1ncc(NCc2ccc(F)cc2)cc1C(N)=O` the INHIBITION was -5.1%.
For `O=C([C@@H]1CCO[C@@H]2CCN(CC3CC3)C[C@H]21)N1CCCC1`, the INHIBITION was 57.5%.
In the case of `COc1cc(CN2CCCCCC2c2cccs2)cc(OC)c1OC` (stereo not given), the INHIBITION is reported as 29.3%.
With `CNC(=O)c1ccc(OC2CCN(S(C)(=O)=O)CC2)c(Cl)c1` the INHIBITION was -22.1%.
`Cn1c(=O)c2sccc2n(Cc2ccccc2)c1=O` showed an INHIBITION of 36.8%.
For `CCn1cc(NC(=O)C(C)n2ncc(Cl)c2C)c(C(=O)OC)n1` (stereo not given), the INHIBITION was 6.83%.
Molecule `O=C(CCOc1ccc(Br)cc1)N1CCN(c2cnccn2)CC1` has an INHIBITION of 43.2%.
In the case of `COc1ccc2c(c1)C(C(=O)NCCCN1CCN(C)CC1)CC(=O)N2` (stereo not given), the INHIBITION is reported as 26%.
Molecule `Cc1ccc(C)c(OCC(=O)NC2CCN(c3ccccn3)CC2)c1` has an INHIBITION of -43.2%.
Work on `c1ccc2oc(CCCN3CCCC(Cn4cncn4)C3)nc2c1` (stereo not given) yielded an INHIBITION of 45.7%.
`NC(=O)CN1CCCC(CCCc2ccccn2)(C(N)=O)C1` (stereo not given) gave an INHIBITION of -0.902%.
In the case of `Cc1ccc(OCCC(=O)NC(C)c2ccncc2)cc1` (stereo not given), the INHIBITION is reported as 41.6%.
Molecule `COCCN1C(=O)[C@]2(CC[C@@H]3CN(C(=O)NCC(C)C)C[C@@H]32)N=C1C` has an INHIBITION of 18.1%.
`Cc1nn(C)cc1CN(C)C(=O)c1ccccn1` showed an INHIBITION of 8.7%.
With `CC(C)CNC(=O)[C@H]1CCS(=O)(=O)[C@@H]2CN(CC(C)C)C[C@H]12` the INHIBITION was 23.3%.
Work on `Cc1nc(C)n(CC2CCCN(c3ncnc4sccc34)C2)n1` (stereo not given) yielded an INHIBITION of 72.9%.
`CCCc1noc(CN2CCCC2c2noc(C3CC3)n2)n1` (stereo not given) gave an INHIBITION of 40.9%.
`O=C(c1cccc2cccnc12)N1CC[C@@]2(CCCO2)[C@@H](O)C1` showed an INHIBITION of 22%.
Molecule `COCCNc1nc(N2CCOCC2)nc2nccnc12` has an INHIBITION of -2.93%.
`CC(=O)c1ccc(S(=O)(=O)N2CCOC(Cn3ccnc3)C2)cc1` (stereo not given) showed an INHIBITION of 30.4%.
Molecule `O=C([C@@H]1COC[C@H]2CN(C3CCCC3)C[C@H]21)N1CCC(F)CC1` has an INHIBITION of 50.3%.
`CS(=O)(=O)c1cncnc1C1CCCN(C(=O)Cc2ccccc2F)C1` (stereo not given) gave an INHIBITION of 17.985%.
`COC(=O)C(C)(C)NC(=O)C1CC(=O)N(CC(C)C)C1` (stereo not given) showed an INHIBITION of -22.1%.
For `Fc1ccc(NCc2ccncc2)c(OC(F)F)c1`, the INHIBITION was 73.2%.
In the case of `Cc1ccnc(NC(=O)c2cnc(C3CCCNC3)cn2)c1` (stereo not given), the INHIBITION is reported as 37.35%.
`Cn1ncc2c(NC3CN4CCC3CC4)nc(-c3ccncc3)nc21` (stereo not given) gave an INHIBITION of 53.2%.
Work on `Cc1cc2c(cc1Cl)C=CC1(CCN(CC(=O)N3CCCC3)CC1)O2` yielded an INHIBITION of 85.5%.
In the case of `CSc1nnc(C2CCN(C(=O)N3CCOCC3)CC2)n1C(C)C`, the INHIBITION is reported as 40.85%.
`Cn1cc(CN2CCCCC2c2ccc(-c3cccc(F)c3)nc2)cn1` (stereo not given) showed an INHIBITION of 62.9%.
With `Cc1ccc(C(=O)N2CCc3c(COCC4CC4)cncc3C2)o1` the INHIBITION was 88.2%.
`CC(c1ccon1)N(C)C(=O)C1CCN(C(=O)C2CCC2)CC1` (stereo not given) showed an INHIBITION of 57.5%.
Molecule `CCNC(=O)NC(=O)CN1CCC(c2cccc(F)c2)C1` (stereo not given) has an INHIBITION of 15.8%.
For `Cc1csc(C(=O)N2CCC(S(C)(=O)=O)C2)c1` (stereo not given), the INHIBITION was 12.3%.
`c1cnc(N2CCO[C@H]3CN(Cc4csnn4)C[C@H]32)cn1` was tested, and the INHIBITION was 23.3%.
For `Cn1nc(COc2cccnc2)c2c1CCN(CC1CC1)C2`, the INHIBITION was 61.1%.
Molecule `Cc1cccc(C)c1NC(=O)c1cccc(N(C)S(C)(=O)=O)c1C` has an INHIBITION of 16.1%.
With `COc1ccc(N2CCC(NC(=O)c3ccc(C#N)cc3)CC2)cc1` the INHIBITION was 41.8%.
`COCCN1CCCC2(CCN(c3nc(C)nc4ccsc34)C2)C1=O` (stereo not given) gave an INHIBITION of 41.8%.
Molecule `Cc1ccccc1NCc1nc2n(n1)CCCCC2` has an INHIBITION of 34.2%.
`CCN(C(=O)CN1CCCC1Cc1ccccc1)c1ccccc1` (stereo not given) was tested, and the INHIBITION was 75.7%.
`c1cc2c(cc1OC[C@@H]1CCCN3CCCC[C@H]13)OCCO2` gave an INHIBITION of 28.4%.
With `CCN(Cc1nc2c(cnn2C)c(=O)[nH]1)c1cc(C)cc(C)c1` the INHIBITION was 64.7%.
With `CC(Cn1cc(Br)cn1)C(=O)Nc1ccc(Cl)cn1` (stereo not given) the INHIBITION was 56%.
For `Cc1ccc(OCCN2CCC(c3ccnn3CCO)CC2)cc1`, the INHIBITION was 19.6%.
`CCn1c(C)cc(C(=O)N2CCC(Nc3ccc(C)nn3)CC2)c1C` gave an INHIBITION of 32.9%.
`C[C@@H]1C[C@H](C(F)(F)F)n2nc(C3CCN(S(=O)(=O)N(C)C)CC3)cc2N1` showed an INHIBITION of -2.11%.
For `O=C(NCC1CC1)C1=NOC2(CCN(Cc3ccc(Cl)c(F)c3)C2)C1` (stereo not given), the INHIBITION was 38.5%.
With `O=C(C1CCOC1)N1C[C@H]2CN(Cc3ccccn3)C[C@H]2C1` (stereo not given in full) the INHIBITION was 33.5%.
For `Cc1nccn1C1CCCN(C(=O)c2cc3c(F)cccc3[nH]2)C1` (stereo not given), the INHIBITION was 42%.
`CC(C)CCC(=O)NC(C)c1nnc2n1CCCCC2` (stereo not given) showed an INHIBITION of 53.8%.
`O=C1CC[C@@H]2[C@@H](CCN2S(=O)(=O)C2CC2)N1CC1CC1` was tested, and the INHIBITION was 49.4%.
With `Cc1cc(C)c2c(N3CCC(C(=O)N4CCOCC4)CC3)ncnc2n1` the INHIBITION was 30.9%.
Molecule `CC(=O)N1CCc2nnc(C3CCCCN3CC3CCCCC3)n2CC1` (stereo not given) has an INHIBITION of 42.4%.
Molecule `COCCOc1ncccc1C(=O)N1CCCC(n2ccnc2C)C1` (stereo not given) has an INHIBITION of -19.9%.
In the case of `CCN(CC)c1ncc(CNC2CCc3ncnn3C2)s1` (stereo not given), the INHIBITION is reported as -17.9%.
In the case of `O=C1NCCN1CCNc1cc(-c2ccncc2)nc2ccnn12`, the INHIBITION is reported as -4.91%.
`Cc1ccc(S(=O)(=O)N2Cc3c(CN(C)C)nn(C)c3C2)cc1` gave an INHIBITION of 0.542%.
In the case of `CCCC(C)Sc1nnnn1C1CCOCC1` (stereo not given), the INHIBITION is reported as 15%.
`Cn1ncc2c1CCCC2NCc1cccnc1` (stereo not given) was tested, and the INHIBITION was 3.3%.
`COCC1CN(Cc2ccc(F)cc2)Cc2nnn(CC3CC3)c21` (stereo not given) gave an INHIBITION of -9.54%.
In the case of `Clc1cccc(C2CCN(c3ncnc4c3CCNC4)C2)c1` (stereo not given), the INHIBITION is reported as 83%.
`NC(=O)c1cc(C2CCCN(Cc3ccc4c(c3)OCCO4)C2)n[nH]1` (stereo not given) gave an INHIBITION of 11.8%.
`CCC(C)C(=O)NCCc1nc(C(F)(F)F)cs1` (stereo not given) showed an INHIBITION of 5.42%.
In the case of `Cc1nc(CNC(=O)N(CCCO)C2CCc3ccccc32)oc1C` (stereo not given), the INHIBITION is reported as 21.6%.
In the case of `COc1ccccc1NC(=O)CC(C)NCCc1sc(C)nc1C` (stereo not given), the INHIBITION is reported as 71.3%.
Molecule `CC(C)C1CN(C(=O)c2cn3cc(Cl)cnc3n2)CCCN1CC1CC1` (stereo not given) has an INHIBITION of 60.3%.
`CCN1CCNC(=O)C12CCN(C(=O)c1ccccn1)CC2` was tested, and the INHIBITION was -5.25%.
Work on `Cc1ccc(CN2CCc3[nH]nc(C(=O)N(C)C)c3C2)s1` yielded an INHIBITION of 8.74%.
For `Cn1nccc1CCC(=O)N1CCCC(Cc2cccnc2)C1` (stereo not given), the INHIBITION was 56%.
With `CCC1COC2(CCN(C(=O)c3ccco3)CC2)C1` (stereo not given) the INHIBITION was 22.9%.
Molecule `NC(=O)COc1cccc(CN2CCCC2c2ccc[nH]2)c1` (stereo not given) has an INHIBITION of 62.6%.
In the case of `CN(C)CC(=O)N1CCc2cccc(S(=O)(=O)N3CCOCC3)c2C1`, the INHIBITION is reported as 21.2%.
With `Cc1cnn(CCC(=O)N2C[C@@H]3CC[C@H]2CN(CC(=O)N(C)C)C3)c1` the INHIBITION was 38.5%.
`CCS(=O)(=O)N1CC(c2nc(-c3cccs3)no2)C1` showed an INHIBITION of 9.41%.
In the case of `CCc1nc2c(N3CCC4(CC3)CC(=O)N(CC)C4)ncnc2o1`, the INHIBITION is reported as 26.8%.
Molecule `Cc1nn(C)c(C)c1C1CCCN1CC(=O)Nc1ccc(Cl)cn1` (stereo not given) has an INHIBITION of -48.4%.
With `O=C(O)CNc1cc(-c2cc(C(=O)NC3CC3)ccn2)c2cc[nH]c2n1` the INHIBITION was -21.1%.
`CC(NC(=O)NCCCN(C)S(C)(=O)=O)c1ccncc1` (stereo not given) gave an INHIBITION of 1.77%.
Work on `Cc1nc2c(c(=O)[nH]1)CN(Cc1ccc3c(c1)CCCN3C)CC2` yielded an INHIBITION of 30.5%.
Molecule `CCc1noc(C)c1C(=O)N1CCC(c2[nH]ncc2S(C)(=O)=O)C1` (stereo not given) has an INHIBITION of 35.2%.
Molecule `CCN1CCc2nc(N3CCOCC3)nc(NC(C)C)c2C1` has an INHIBITION of 24%.
For `CNC(=O)NC(=O)CN1CCCC(Cc2ccccc2OC)C1` (stereo not given), the INHIBITION was -43.6%.
For `OCC1N(Cc2ccco2)C2CCC1(O)CC2` (stereo not given), the INHIBITION was 32.8%.

From ChEMBL document CHEMBL4513216, “Probing the Open Global Health Chemical Diversity Library for Multistage-Active Starting Points for Next-Generation Antimalarials” (ACS Infect Dis, 2020)
